Test results as given in PubChem BioAssay (Tox21).
Inconclusive results are not listed. Calls of active or inactive are those of the source. Unless noted, calls come from the whole dose curve; as a rule, active = well fitted curve in the direction sought with a large enough effect in the repeat runs; inconclusive = weak or mixed curves; inactive = no such curve, though single readings can be large; an effect the other way counts as inactive or inconclusive.

Columns and labels:
[1] = qHTS assay to identify small molecule antagonists of the estrogen related receptor (ERR) signaling pathway from Tox21 library - cell viability counter screen (AID 1224834); note: nearly all actives have a fitted effect of over 30% in size; note: potency is the fitted concentration of half-maximal effect
Method in brief: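 Compounds in DMSO were pinned onto ERR cells that had been incubated for 6 h, and the plates were held at 37 C for 17.5 h. CellTiter-Fluor reagent was then added and fluorescence was measured after 30 min.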

[2] = target: Luciferin 4-monooxygenase (Photinus pyralis) (UniProt P08659); experiment: qHTS assay to identify small molecule inhibitors of firefly luciferase (AID 1224835); note: nearly all actives have a fitted effect of over 25% in size; note: potency is the fitted concentration of half-maximal effect; for activity change, negative = inhibition: % is set by controls: 0 for no effect and ±100 for the full control effect
Luciferin 4-monooxygenase (Photinus pyralis), sequence (P08659 whole entry, looked up): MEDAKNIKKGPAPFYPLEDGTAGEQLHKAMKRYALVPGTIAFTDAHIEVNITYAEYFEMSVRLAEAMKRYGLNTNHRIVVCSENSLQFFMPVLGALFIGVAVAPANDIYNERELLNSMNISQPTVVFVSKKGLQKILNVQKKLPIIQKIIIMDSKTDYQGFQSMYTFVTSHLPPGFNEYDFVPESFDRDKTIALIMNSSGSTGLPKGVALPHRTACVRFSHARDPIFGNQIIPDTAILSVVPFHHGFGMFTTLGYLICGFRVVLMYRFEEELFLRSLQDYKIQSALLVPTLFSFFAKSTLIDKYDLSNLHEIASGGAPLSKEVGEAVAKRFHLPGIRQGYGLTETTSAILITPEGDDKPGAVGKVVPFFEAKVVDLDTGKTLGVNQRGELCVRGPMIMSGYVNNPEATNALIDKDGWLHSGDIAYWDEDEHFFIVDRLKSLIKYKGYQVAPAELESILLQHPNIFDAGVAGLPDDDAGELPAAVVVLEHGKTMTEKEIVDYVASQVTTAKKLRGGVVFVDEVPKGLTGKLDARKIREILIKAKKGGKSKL
Method in brief: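 Quantitative HTS format; KM concentrations of both substrates. Purified P. pyralis FLuc activity quantified from luminescence images.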

[3] = qHTS assay to identify small molecule agonists of the constitutive androstane receptor (CAR) signaling pathway - cell viability counter screen (AID 1224836); note: nearly all actives have a fitted effect of over 45% in size; note: potency is the fitted concentration of half-maximal effect
Method in brief: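 Compound titrations (15 concentrations) went onto HepG2-CYP2B6-hCAR cells 4 h after seeding, alongside PK11195 at a final 0.75 uM; a 23 h, 37 C/5% CO2 incubation preceded CellTiter-Fluor viability measurement.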

[4] = qHTS assay to identify small molecule antagonists of the constitutive androstane receptor (CAR) signaling pathway - cell viability counter screen (AID 1224837); note: nearly all actives have a fitted effect of over 45% in size; note: potency is the fitted concentration of half-maximal effect
Method in brief: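 Cells are seeded, rested 4 hr at 37 C/5% CO2, dosed with compound (15-point series) and 50 nM CITCO, incubated a further 23 hr, and then CellTiter-Fluor reagent is added before fluorescence is read. The line is HepG2 with stable hCAR and CYP2B6-2.2kb.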

[5] = target: Nuclear receptor subfamily 1 group I member 3 (Homo sapiens) (UniProt Q14994); experiment: qHTS assay to identify small molecule antagonists of the constitutive androstane receptor (CAR) signaling pathway (AID 1224838);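 note: HepG2 cells stably expressing hCAR with CYP2B6 luciferase reporter stimulated by CITCO; nearly all actives have a fitted effect of over 40% in size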; note: potency is the fitted concentration of half-maximal effect; for activity, negative = inhibition: % is set by controls: 0 for no effect and ±100 for the full control effect
Nuclear receptor subfamily 1 group I member 3 (Homo sapiens), sequence (Q14994 whole entry, looked up): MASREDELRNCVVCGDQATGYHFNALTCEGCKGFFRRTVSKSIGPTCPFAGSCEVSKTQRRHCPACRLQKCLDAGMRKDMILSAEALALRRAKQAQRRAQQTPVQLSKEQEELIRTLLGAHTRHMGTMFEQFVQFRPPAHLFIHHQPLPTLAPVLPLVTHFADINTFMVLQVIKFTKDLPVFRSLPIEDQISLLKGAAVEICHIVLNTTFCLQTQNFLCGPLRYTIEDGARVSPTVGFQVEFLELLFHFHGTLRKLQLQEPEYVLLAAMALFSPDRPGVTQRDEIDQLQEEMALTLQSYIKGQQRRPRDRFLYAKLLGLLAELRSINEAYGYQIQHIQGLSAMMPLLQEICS
Method in brief: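 Luminescence from a CYP2B6-2.2kb promoter reporter in hCAR-expressing HepG2 cells reflects CAR signaling. Cells received compounds at 15 concentrations and 50 nM CITCO (final), then incubated 24 h at 37 C/5% CO2.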

[6] = qHTS assay to identify small molecule antagonists of the estrogen related receptor signaling pathway with the pleiotropic PPARgamma coactivator (PGC) from Tox21 10K library (AID 1224841; call rule not given here; note: potency is the fitted concentration of half-maximal effect; actives are mostly falling curves and most rising ones were filed inactive; nearly all actives have a fitted effect of over 50% in size)
Method in brief: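 Cells stably carrying the PGC/ERR reporter, seeded at 2,000 per well, received pin-transferred compounds 6 h post-plating. Exposure lasted 18 h at 37 C. Signal: One-Glo luminescence.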

[7] = qHTS assay to identify small molecule agonists of the estrogen related receptor signaling pathway with the pleiotropic PPARgamma coactivator (PGC) from Tox21 10K library (AID 1224842); note: % is set by controls: 0 for no effect and ±100 for the full control effect; nearly all actives have a fitted effect of over 15% in size
Method in brief: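 PGC/ERR reporter cells (NTP line) were seeded 2,000 per well, rested 6 h at 37 C/5% CO2, then pin-dosed with compounds in DMSO for 18 h at 37 C; luciferase read by One-Glo luminescence after 30 min at room temperature.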

[8] = qHTS assay to identify small molecule agonists of the hypoxia (HIF-1) signaling pathway - cell viability counter screen (AID 1224844; calls by dose curve; note: nearly all actives have a fitted effect of over 50% in size; note: potency is the fitted concentration of half-maximal effect)
Method in brief: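 Viability counter screen: HRE-bla ME-180 cells plated 5 hrs before compound addition, treated 17 hrs at 37C and 5% CO2, then CellTiter-Glo added after the FRET reporter read; luminescence after 30 min.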

[9] = qHTS assay to identify small molecule agonists of H2AX - cell viability counter screen (AID 1224847; calls by dose curve; note: nearly all actives have a fitted effect of over 30% in size; note: potency is the fitted concentration of half-maximal effect)
Method in brief: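 Read-out: CellTiter-Glo luminescence, 30 min RT. Cells: wild-type CHO-K1, 1000/well, 10% FBS, plated overnight at 37C. Treatment: 15 concentrations, 3 hr, 37C, 0.76% DMSO.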

[10] = qHTS assay to identify small molecule antagonists of the estrogen related receptor (ERR) signaling pathway from Tox21 library (AID 1224848); note: nearly all actives have a fitted effect of over 50% in size; note: potency is the fitted concentration of half-maximal effect
Method in brief: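 First, 2,000 ERR cells per well were plated and held 6 h at 37 C/5% CO2. Next, compounds in DMSO were pinned in and left 18 h at 37 C. Finally, ONE-Glo was added and luminescence read after 30 min at room temperature.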

[11] = qHTS assay to identify small molecule agonists of the estrogen related receptor (ERR) signaling pathway from Tox21 library (AID 1224849; calls by dose curve; note: % is set by controls: 0 for no effect and ±100 for the full control effect; nearly all actives have a fitted effect of over 15% in size); conditions: ERR reporter cell line, ONE-Glo luciferase, 18 h; at 92.4 µM (top of the series) unless noted
Method in brief: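 Quantitative HTS in agonist format: NTP ERR cell line, compounds transferred in DMSO after 6 h plating, 18 h incubation at 37 C, ONE-Glo luminescence endpoint.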

[12] = qHTS RealTime-Glo MT Cell Viability Assay in HepG2 cells - 24 hour (AID 1224867); note: nearly all actives have a fitted effect of over 50% in size; note: potency is the fitted concentration of half-maximal effect
Method in brief: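 qHTS, HepG2, 600 cells/well, RealTime-Glo (NanoLuc + prosubstrate) added with cells; 5 h preincubation; DMSO compound addition; 37 C; luminescence at 0/8/16/24/32/40 h.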

[13] = qHTS RealTime-Glo MT Cell Viability Assay in HEK293 cells - 32 hour (AID 1224868); note: nearly all actives have a fitted effect of over 50% in size; note: potency is the fitted concentration of half-maximal effect
Method in brief: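 Assay medium contained NanoLuc luciferase plus cell-permeant prosubstrate, added with HEK293 cells at 600 cells/well. After 5 h at 37 C/5% CO2 compounds were added; plates stayed at 37 C for 40 h with serial luminescence reads.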

[14] = A CellTox Green Cytotoxicity Assay to monitor cytotoxicity in HEK293 cells - 0 hour (AID 1224869)
Method in brief: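 Dead-cell fluorescence measured kinetically: asymmetric cyanine dye, HEK293, 600 cells/well, 5 h settle, 23 nL cpd/DMSO, 37 C, reads 0–40 h every 8 h.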

[15] = qHTS RealTime-Glo MT Cell Viability Assay in HepG2 cells - 40 hour (AID 1224870); note: nearly all actives have a fitted effect of over 50% in size; note: potency is the fitted concentration of half-maximal effect
Method in brief: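 HepG2 cells mixed with RealTime-Glo MT reagents (NanoLuc plus cell-permeant prosubstrate) were seeded at 600 cells/well, incubated 5 h at 37 C/5% CO2, then pinned with compounds in DMSO; nonlytic luminescence tracked viability during 40 h treatment.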

[16] = target: Nuclear receptor subfamily 1 group I member 3 (Homo sapiens) (UniProt Q14994); experiment: qHTS assay to identify small molecule agonists of the constitutive androstane receptor (CAR) signaling pathway (AID 1224839);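 note: HepG2 cells stably carrying human CAR and a CYP2B6 luciferase reporter; % is set by controls: 0 for no effect and ±100 for the full control effect; nearly all actives have a fitted effect of over 15% in size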
Method in brief: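 In this screen, CAR-driven CYP2B6 promoter activity is measured by luminescence in HepG2-CYP2B6-hCAR cells after 24 h with test compounds and 0.75 uM PK11195 (final concentration).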

[17] = target: Thyrotropin receptor (Homo sapiens) (UniProt P16473); experiment: qHTS assay to identify small molecule agonists of the thyroid stimulating hormone receptor (TSHR) signaling pathway (AID 1224843; calls by dose curve; note: % is set by controls: 0 for no effect and ±100 for the full control effect; nearly all actives have a fitted effect of over 45% in size)
Thyrotropin receptor (Homo sapiens), sequence (P16473 whole entry, looked up): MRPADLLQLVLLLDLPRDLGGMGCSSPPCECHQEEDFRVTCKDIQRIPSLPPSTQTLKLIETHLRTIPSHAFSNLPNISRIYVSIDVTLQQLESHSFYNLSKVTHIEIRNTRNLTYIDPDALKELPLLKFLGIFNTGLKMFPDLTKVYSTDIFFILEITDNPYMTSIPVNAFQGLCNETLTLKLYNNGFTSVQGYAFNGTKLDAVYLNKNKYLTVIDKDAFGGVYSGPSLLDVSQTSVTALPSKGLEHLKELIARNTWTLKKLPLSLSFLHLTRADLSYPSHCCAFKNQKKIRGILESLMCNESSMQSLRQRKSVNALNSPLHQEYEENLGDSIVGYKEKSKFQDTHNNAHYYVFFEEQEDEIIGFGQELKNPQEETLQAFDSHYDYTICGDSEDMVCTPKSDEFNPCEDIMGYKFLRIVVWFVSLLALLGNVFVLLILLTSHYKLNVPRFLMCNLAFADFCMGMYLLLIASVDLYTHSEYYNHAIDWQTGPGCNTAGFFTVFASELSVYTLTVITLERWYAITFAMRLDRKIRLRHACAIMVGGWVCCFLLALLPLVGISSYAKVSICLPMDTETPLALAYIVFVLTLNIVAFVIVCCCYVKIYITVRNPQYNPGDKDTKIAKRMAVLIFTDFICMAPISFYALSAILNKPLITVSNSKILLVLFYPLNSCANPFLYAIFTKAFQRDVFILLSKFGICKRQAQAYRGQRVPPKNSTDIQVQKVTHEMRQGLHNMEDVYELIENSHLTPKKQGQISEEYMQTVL
Method in brief: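 Compounds are titrated over 15 concentrations, in triplicate, onto TSHR-HEK293 cells seeded at 800/well. Plates sit 30 min at room temperature before cAMP-d2 and anti-cAMP cryptate are added; signal is read after a further hour.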

[18] = qHTS assay to identify small molecule agonists of H2AX (AID 1224845; active = well fitted activation curve with a large enough effect in the signal ratio in the repeat runs, not every such curve was filed as active; the % refers to the signal ratio; note: % is set by controls: 0 for no effect and ±100 for the full control effect)
Method in brief: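 Wild-type CHO-K1 cells plated overnight, then exposed 3 hr at 37C to compounds at 15 concentrations (0.76% DMSO). Lysed, then HTRF anti-pH2AX(S139)-cryptate/anti-H2AX-d2 detection after 24 hr at room temperature; emissions 665 and 620 nm.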

[19] = qHTS assay to identify small molecule agonists of the hypoxia (HIF-1) signaling pathway (AID 1224846; active = well fitted activation curve with a large enough effect in the signal ratio in the repeat runs, not every such curve was filed as active; the % refers to the signal ratio; note: % is set by controls: 0 for no effect and ±100 for the full control effect)
Method in brief: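 Agonist mode reporter screen. ME-180 cells stably expressing bla under HRE control received test compounds in DMSO for 17 hrs (37C, 5% CO2), and beta-lactamase activity was then detected with the CCF4-AM FRET substrate.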

[20] = qHTS assay to identify small molecule antagonists of the estrogen related receptor signaling pathway with the pleiotropic PPARgamma coactivator (PGC) from Tox21 10K library - cell viability counter screen (AID 1224840; active = well fitted cell-killing curve with a large enough effect in the repeat runs, not every such curve was filed as active; note: nearly all actives have a fitted effect of over 40% in size; note: potency is the fitted concentration of half-maximal effect)
Method in brief: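 Cell viability is measured by CellTiter-Fluor fluorescence in PGC/ERR cells that receive compounds after a 6-hour attachment period and are then incubated 17.5 hours at 37 C.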

CC(=O)N1CCN(c2ccc(OC[C@H]3CO[C@](Cn4ccnc4)(c4ccc(Cl)cc4Cl)O3)cc2)CC1
inactive: Potency [2] | Potency [5] | Potency [7] | activity change, positive = activation [11] -79.4% | Potency [14]
active: Potency [1] 27.3 µM | Potency [3] 48.6 µM | Potency [4] 48.6 µM | Potency [6] 27.3 µM | Potency [8] 49 µM | Potency [9] 101 µM | Potency [10] 12.2 µM | Potency [12] 49 µM | Potency [13] 24.5 µM | Potency [15] 54.9 µM

CC1=NC(C)OC1C (stereo not drawn)
inactive: Potency [1] | Potency [2] | Potency [3] | Potency [4] | Potency [5] | Potency [16] | Potency [17] | Potency [8] | Potency [18] | Potency [19] | Potency [9] | Potency [12] | Potency [14] | Potency [15]

CSc1ccc(C(=O)c2[nH]c(=O)[nH]c2C)cc1
inactive: Potency [1] | Potency [2] | Potency [3] | Potency [4] | Potency [16] | Potency [20] | Potency [8] | Potency [18] | Potency [10] | Potency [13] | Potency [14] | Potency [15]

CC(C)(C)c1ccc(C(=O)O)cc1
active: Potency [2] 35.6 µM
inactive: Potency [1] | Potency [3] | Potency [4] | Potency [20] | Potency [17] | Potency [8] | Potency [18] | Potency [19] | Potency [9] | Potency [12] | Potency [13] | Potency [14] | Potency [15]

CCCCCCCCNC(C)C(O)c1ccc(SC(C)C)cc1 (stereo not drawn)
active: Potency [1] 26.6 µM | Potency [3] 29.8 µM | Potency [4] 29.8 µM | Potency [20] 29.8 µM | Potency [8] 19 µM | Potency [10] 23.7 µM | Potency [12] 13.4 µM | Potency [13] 9.52 µM | Potency [15] 13.4 µM
inactive: Potency [2] | Potency [7] | Potency [18] | activity change, positive = activation [11] -63% [at 42.5 µM] | Potency [14]

CC(=O)S[C@@H]1CC2=CC(=O)CC[C@]2(C)[C@H]2CC[C@@]3(C)[C@@H](CC[C@@]34CCC(=O)O4)[C@H]12
active: Potency [5] 54.5 µM
inactive: Potency [1] | Potency [2] | Potency [3] | Potency [4] | Potency [16] | Potency [17] | Potency [19] | Potency [14] | Potency [15]

CC(NN)c1ccccc1 (stereo not drawn)
inactive: viability change, negative = cytotoxic [1] 6.9% [at 19 µM] | activity change, negative = inhibition [2] -10.4% [at 23.6 µM] | viability change, negative = cytotoxic [3] -0.8% [at 19 µM] | activity change, negative = cytotoxicity [4] 5.95% [at 19 µM] | activity, negative = inhibition [5] 27.3% [at 19 µM] | viability change, negative = cytotoxic [20] -1.05% [at 19 µM] | activation [17] -0.741% [at 19 µM] | activity change, negative = cytotoxicity [8] 1.2% [at 15.8 µM] | activation (H2AX phosphorylation) [18] -2.63% [at 31.6 µM] | activation [19] -1.03% [at 15.8 µM] | activity change, negative = cytotoxicity [12] 1.66% [at 15.8 µM] | activity change, negative = cytotoxic [13] 1.03% [at 15.8 µM] | cytotoxicity [14] -1.54% [at 15.8 µM] | activity change, negative = cytotoxic [15] -0.13% [at 15.8 µM]
